{"source": "PubChem BioAssay AID624405", "about": "(Broad Institute, 2012)", "note": "In all, about 1,900 compounds went through this assay and about 250 (13%) were called active. Another 4% or so got no clear call; they are omitted. A selection follows. Results with a measured potency or affinity are listed apart. Values without a mark were called inactive.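 The calls were made as follows: active = fitted curve reaches 40% rescue activity at or below the top valid dose, in every test run; inconclusive = test runs disagree, some active and some inactive; inactive = every run misses the threshold or moves the wrong way.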"}
{"experiment": "rescue of simvastatin-induced ATP loss – cell-based, C2C12 myotubes, ATP luminescence, cherry pick, dose response (AID 624405);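 also: myotubes are challenged with simvastatin at 10 µM to lower ATP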", "settings": "48 h, scaled: DMSO wells 0, geranylgeraniol wells 100; series mostly up to 19.5 µM; rescue activity (ATP increase): at the top concentration"}
{"compound": "O=C1c2ccccc2NC(c2cccc(F)c2)N1Cc1ccco1", "note": "(stereo not given)", "rescue activity (ATP increase)": "16.9%"}
{"compound": "C[C@H](CO)N1C[C@H](C)[C@@H](CN(C)S(=O)(=O)c2cccs2)OCCCC[C@H](C)Oc2ccc(NC(=O)Nc3ccc(F)cc3)cc2C1=O", "rescue activity (ATP increase)": "-8.95%"}
{"compound": "CCc1ccc(C(O)(CC(C)C)C(CN2CCOCC2)c2ccccc2)cc1", "note": "(stereo not given)", "rescue activity (ATP increase)": "30.6%"}
{"compound": "N#CC(c1ccc(Cl)cc1)c1ccc(Cl)nn1", "note": "(stereo not given)", "rescue activity (ATP increase)": "23.7%"}
{"compound": "Cc1cc(C)n(CC(=O)N2c3ccccc3Sc3ccccc32)n1", "rescue activity (ATP increase)": "-1.56%"}
{"compound": "O=C(COC(=O)Cc1ccccc1F)NCc1ccc(Cl)cc1", "rescue activity (ATP increase)": "-19.9%"}
{"compound": "CCOC(=O)C(C)C1(O)c2ccccc2-c2ncccc21", "note": "(stereo not given)", "rescue activity (ATP increase)": "-4.05%"}
{"compound": "CN1C[C@H]2[C@@H](c3ccccc31)[C@@H](CO)N2Cc1ccccc1", "rescue activity (ATP increase)": "5.51%"}
{"compound": "CCOc1ccc(N(CC(=O)NCc2ccco2)S(=O)(=O)c2ccc(OC)c(OC)c2)cc1", "rescue activity (ATP increase)": "11.6%"}
{"compound": "CC(=O)N1c2ccc(S(=O)(=O)NCCC(=O)NCCc3ccc(C)cc3)cc2CC1C", "note": "(stereo not given)", "rescue activity (ATP increase)": "-9.48%"}
{"compound": "Nc1nnc(-c2ccccc2)c(-c2ccccc2)n1", "rescue activity (ATP increase)": "15.7%"}
{"compound": "O=S(=O)(NC1=NCCC1)c1ccc(F)cc1", "rescue activity (ATP increase)": "27.9%"}
{"compound": "C[C@@H]1CCCCO[C@@H](CN(C)S(=O)(=O)c2cccs2)[C@@H](C)CN([C@@H](C)CO)C(=O)c2cc(NC(=O)Nc3ccc(F)cc3)ccc2O1", "rescue activity (ATP increase)": "2.39%"}
{"compound": "C[C@@H]1CCCCO[C@H](CN(C)C(=O)NC2CCCCC2)[C@H](C)CN([C@@H](C)CO)C(=O)c2cc(NS(=O)(=O)c3cccs3)ccc2O1", "rescue activity (ATP increase)": "21.2%"}
{"compound": "Cc1cc(S(=O)(=O)Nc2nc(CN3CCOCC3)nc3sc4c(c23)CCCC4)ccc1F", "rescue activity (ATP increase)": "-8.27%"}
{"compound": "C[C@H]1CN([C@@H](C)CO)C(=O)Cc2cc(NC(=O)CCCCCC(=O)Nc3ccccc3N)ccc2O[C@@H]1CN(C)Cc1ccc(Cl)c(Cl)c1", "rescue activity (ATP increase)": "37.1% [at 18 µM]"}
{"compound": "C[C@H]1CN([C@@H](C)CO)C(=O)Cc2cc(NC(=O)Cc3ccccc3)ccc2O[C@@H]1CN(C)Cc1ccc(Cl)c(Cl)c1", "rescue activity (ATP increase)": "22.2%"}
{"compound": "CC1CCCCN1S(=O)(=O)c1ccc(C(=O)Nc2sccc2C(N)=O)cc1", "note": "(stereo not given)", "rescue activity (ATP increase)": "39%"}
{"compound": "O=C(CNC(=O)c1ccc(Br)cc1)N/N=C/c1cccnc1", "rescue activity (ATP increase)": "11.2%"}
{"compound": "C[C@@H]1CCCCO[C@@H](CN(C)CC2CCCCC2)[C@@H](C)CN([C@H](C)CO)C(=O)c2cc(NC(=O)Nc3ccc4c(c3)OCO4)ccc2O1", "rescue activity (ATP increase)": "-13.1% [at 21 µM]"}
{"compound": "C[C@@H]1CN([C@@H](C)CO)C(=O)c2cc(NC(=O)Nc3ccc(C(F)(F)F)cc3)ccc2O[C@@H]1CN(C)Cc1ccc(C(=O)Nc2ccccc2N)cc1", "rescue activity (ATP increase)": "4.69%"}
{"compound": "C[C@@H]1CN([C@H](C)CO)C(=O)c2cccc(NC(=O)c3nc4ccccc4s3)c2O[C@@H]1CN(C)C(=O)Nc1cccc2ccccc12", "rescue activity (ATP increase)": "24%"}
{"compound": "C[C@@H]1CN([C@H](C)CO)C(=O)c2cccc(NC(=O)C3CCOCC3)c2O[C@@H]1CN(C)Cc1ccc(C(=O)Nc2ccccc2N)cc1", "rescue activity (ATP increase)": "39%"}
{"compound": "C[C@@H]1CN([C@@H](C)CO)C(=O)c2cccc(NC(=O)Nc3ccccc3)c2O[C@H]1CN(C)Cc1ccc(C(=O)Nc2ccccc2N)cc1", "rescue activity (ATP increase)": "25.3%"}
{"compound": "C[C@@H]1CN([C@H](C)CO)C(=O)c2cc(NC(=O)Nc3ccc(C(F)(F)F)cc3)ccc2O[C@H]1CN(C)Cc1ccc(C(=O)Nc2ccccc2N)cc1", "rescue activity (ATP increase)": "27.5% [at 16 µM]"}
{"compound": "C[C@H]1CN([C@@H](C)CO)C(=O)c2cc(NC(=O)Nc3ccc(C(F)(F)F)cc3)ccc2O[C@H]1CN(C)Cc1ccc(C(=O)Nc2ccccc2N)cc1", "rescue activity (ATP increase)": "44.6% [at 18 µM]"}
{"compound": "C[C@@H]1CN([C@@H](C)CO)C(=O)c2cccc(NC(=O)c3nc4ccccc4s3)c2O[C@H]1CN(C)Cc1ccc(C(=O)Nc2ccccc2N)cc1", "rescue activity (ATP increase)": "14.9%"}
{"compound": "C[C@H](CO)N1C[C@H](C)[C@H](CN(C)Cc2ccc(C(=O)Nc3ccccc3N)cc2)Oc2ccc(NC(=O)Nc3ccc(C(F)(F)F)cc3)cc2C1=O", "rescue activity (ATP increase)": "13.2% [at 16 µM]"}
{"compound": "O=C(O)CCC(C(=O)O)n1c(O)c(C2=c3ccccc3=NC2=O)sc1=S", "note": "(stereo not given)", "rescue activity (ATP increase)": "-21%"}
{"compound": "COc1ccc(C(=O)N2C[C@H]3[C@@H](c4ccccc42)[C@H](CO)N3Cc2ccccc2)cc1", "rescue activity (ATP increase)": "16.5% [at 21 µM]"}
{"compound": "C[C@H]1CN([C@@H](C)CO)C(=O)c2cccc(NC(=O)Nc3ccc(C(F)(F)F)cc3)c2O[C@@H]1CN(C)S(=O)(=O)c1ccc(Cl)cc1", "rescue activity (ATP increase)": "-65.9%"}
{"compound": "C[C@H]1CCCCO[C@H](CN(C)C(=O)Nc2cccc3ccccc23)[C@@H](C)CN([C@@H](C)CO)C(=O)c2cc(NC(=O)Nc3ccc4c(c3)OCO4)ccc2O1", "rescue activity (ATP increase)": "11.2% [at 21 µM]"}
{"compound": "COc1ccc(S(=O)(=O)N2CCN(c3ccc4nnc(-c5ccccc5)n4n3)CC2)cc1", "rescue activity (ATP increase)": "30.8%"}
{"compound": "COc1ccc(-c2nc(CC(=O)O)cs2)cc1", "rescue activity (ATP increase)": "7.8%"}
{"compound": "COc1ccc(-c2noc(CCCOc3ccc(Cl)cc3Cl)n2)cc1", "rescue activity (ATP increase)": "4.69%"}
{"compound": "COc1ccc2sc(-c3ccccc3OC)c(-c3ccc(O)cc3)c2c1", "rescue activity (ATP increase)": "-11.5%"}
{"compound": "C[C@@H]1CCCCO[C@@H](CN(C)S(=O)(=O)c2ccc(F)cc2)[C@@H](C)CN([C@H](C)CO)C(=O)c2cc(NC(=O)Nc3cccc4ccccc34)ccc2O1", "rescue activity (ATP increase)": "-3.78% [at 21 µM]"}
{"compound": "C[C@@H]1CCCCO[C@H](CN(C)S(=O)(=O)c2cccs2)[C@H](C)CN([C@H](C)CO)C(=O)c2cc(NC(=O)Nc3ccc(F)cc3)ccc2O1", "rescue activity (ATP increase)": "19.6%"}
{"compound": "C[C@H]1CN([C@@H](C)CO)C(=O)c2cccc(NC(=O)Nc3ccc4c(c3)OCO4)c2O[C@@H]1CN(C)CC1CCCCC1", "rescue activity (ATP increase)": "28.6%"}
{"compound": "C[C@H]1CN([C@@H](C)CO)C(=O)c2cccc(NC(=O)Nc3ccc(F)cc3)c2O[C@@H]1CN(C)CC1CCCCC1", "rescue activity (ATP increase)": "-6.58% [at 21 µM]"}
